Here are results for eight compounds from PubChem BioAssay (NCI).

Experiment in all cases: NCI-60 one-dose screen, 48 h (100 = growth as untreated, 0 = no growth, -100 = all killed)
Holding throughout (conditions): 10 µM unless noted

Experiment [1] relates to SR leukemia.
Experiment [2] has as its system RPMI-8226 leukemia.
For experiment [3], the system named is OVCAR-8 ovarian.
The test system of experiment [4] is OVCAR-5 ovarian.
In experiment [5] the test system is OVCAR-4 ovarian.
Experiment [6] deals with SK-OV-3 ovarian.
Experiment [7] deals with IGROV1 ovarian.
Experiment [8] deals with HS 578T breast.
In experiment [9] the test system is NCI/ADR-RES ovarian.
In experiment [10] the test system is T-47D breast.
For experiment [11], the system named is BT-549 breast.
Experiment [12] deals with MDA-MB-435 melanoma.
The subject of experiment [13] is SW-620 colon.
The test system of experiment [14] is MCF7 breast.
Experiment [15] has as its system HCT-116 colon.
The test system of experiment [16] is HCC-2998 colon.
For experiment [17], the system named is KM12 colon.

The structures appear in SMILES notation. This is part of a sample that, as a whole, favours compounds with a hit. Of some 83,000 tested, about 20% had one in any assay.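 Cells were grown in 96-well plates and exposed to the test compound at a single concentration for 48 hours; results are reported as percent growth, with values below 10 considered active.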 Activity calls are given as the source filed them.

With `CCOC(=O)/C(F)=C/C1CC1C1CCCCC1` (stereo unspecified), the growth in experiment [1] was 111% (inactive); in experiment [2], 105% (inactive); in experiment [3], 109% (inactive); in [4] it was 102% (inactive); in [5] it was 107% (inactive); in experiment [6], 126% (inactive). In addition, the growth in experiment [7] is 110% (inactive); in [8], 105% (inactive); in [9], 101% (inactive); in experiment [10], 102% (inactive); in [11] it was 124% (inactive); in experiment [12], 102% (inactive). Moreover, the growth in experiment [13] was 101% (inactive); in experiment [14] it was 92.2% (inactive); in experiment [15] it was 97.2% (inactive); in experiment [16], 107% (inactive); in experiment [17], 104% (inactive).
In the case of `CCN1C(=O)N(CC)C2C1NN=C1SC(c3ccccc3)=CC(=O)N12` (stereo unspecified), the growth in experiment [1] is 16.2% (inactive); in experiment [2], 4.35% (active); in experiment [3] it was 18.2% (inactive); in experiment [4], 29.1% (inactive); in [5], 72.5% (inactive); in [6] it was 42.2% (inactive). For the same compound, the growth in experiment [7] is 41.4% (inactive); in experiment [8], 3.22% (active); in experiment [9], 19.2% (inactive); in experiment [10], 42.1% (inactive); in experiment [11], -4.35% (active); in experiment [12], -33.3% (active). Moreover, the growth in experiment [13] was 18.3% (inactive); in experiment [14] it was 17.7% (inactive); in experiment [15], 14.9% (inactive); in experiment [16], 21.1% (inactive); in [17] it was 27.2% (inactive).
In the case of `Cc1ccc(NC(=O)N[C@@H](Cc2cc(F)cc(F)c2)C(=O)NC2C(=O)N3CCC[C@H]3C(=O)N3CCCC[C@H]3C(=O)N[C@@H](C)C(=O)N3C[C@H](C)C[C@H]3C(=O)O[C@H]2C)c(F)c1` (stereo partly specified), the growth was 30.6% (inactive) in experiment [1]; 11.6% (inactive) in [2]; 21.6% (inactive) in experiment [3]; 36.3% (inactive) in experiment [4]; 23.9% (inactive) in experiment [5]; 23.9% (inactive) in experiment [6]. The growth in [7] is 47.5% (inactive); in experiment [8], 28.9% (inactive); in [9] it was 20.1% (inactive); in experiment [10], 31.5% (inactive); in experiment [11] it was 28.7% (inactive); in experiment [12], 21.2% (inactive). The growth was 36.5% (inactive) in [13]; 15.5% (inactive) in [14]; 9.88% (active) in experiment [15]; 23.9% (inactive) in [16]; 38.7% (inactive) in [17].
As to `O=C1c2c(c3c4cccnc4[nH]c3c3ccc4ccccc4c23)C(=O)N1CCN1CCCCC1`, the growth was 15.4% (inactive) in experiment [1]; 70.3% (inactive) in experiment [2]; 49.5% (inactive) in experiment [3]; 88.6% (inactive) in [4]; 95.2% (inactive) in experiment [5]; 62.9% (inactive) in [6]. For the same compound, the growth in experiment [7] was 42.8% (inactive); in experiment [8] it was 105% (inactive); in experiment [9] it was 41.2% (inactive); in experiment [10], 46.4% (inactive); in [11], 84.4% (inactive); in [12], 69% (inactive). The growth in experiment [13] was 41.3% (inactive); in experiment [14], 14.5% (inactive); in experiment [15], 36.9% (inactive); in experiment [16], 70% (inactive); in experiment [17] it was 99.6% (inactive).
Take `O=C1Nc2ccc(Br)cc2/C1=N\c1nnc(-c2ccc(Cl)cc2)o1`: the growth in experiment [1] was 10.9% (inactive); in experiment [2], 62.5% (inactive); in experiment [3], 82.6% (inactive); in [4], 98.7% (inactive); in experiment [5] it was 86.4% (inactive); in experiment [6] it was 73.3% (inactive). The growth in [7] is 55.3% (inactive); in experiment [8], 83.1% (inactive); in experiment [9] it was 36.9% (inactive); in [10] it was 76.7% (inactive); in experiment [11], 63.1% (inactive); in experiment [12] it was -20.7% (active). Besides, the growth in [13] is 16.5% (inactive); in experiment [14] it was 34.9% (inactive); in experiment [15], 49.2% (inactive); in experiment [16], 96.2% (inactive); in [17], 70% (inactive).
For the compound `C#C[C@]1(O)CC[C@H]2[C@@H]3CC=C4c5sc(Nc6ccncc6)nc5CC[C@]4(C)[C@H]3CC[C@@]21C`, the growth in [1] is 4.33% (active); in [2], -26.6% (active); in experiment [3], 51.4% (inactive); in [4], 38.6% (inactive); in experiment [5] it was 59.8% (inactive); in experiment [6] it was -38.1% (active). Also, the growth in experiment [7] was 24.4% (inactive); in experiment [8], -33.6% (active); in experiment [9], 33.1% (inactive); in [10] it was 39.9% (inactive); in experiment [11], 15.9% (inactive); in experiment [12] it was -75.2% (active). Also, the growth in [13] is -37.2% (active); in [14], -42.1% (active); in [15], 3.69% (active); in experiment [16], 1.79% (active); in experiment [17], -94.1% (active).
Consider `CCc1ccc(NC(=O)N[C@@H](Cc2cc(F)cc(F)c2)C(=O)N[C@@H]2C(=O)N3CCC[C@H]3C(=O)N3CCO[C@H](C)[C@H]3C(=O)N[C@@H](CO)C(=O)N3C[C@H](C)C[C@H]3C(=O)O[C@H]2C)c(F)c1`, for which the growth in experiment [1] is 32% (inactive); in experiment [2], 17% (inactive); in [3], 22.9% (inactive); in experiment [4], 35.9% (inactive); in experiment [5] it was 22.9% (inactive); in experiment [6] it was 26.3% (inactive). Besides, the growth in [7] was 39.5% (inactive); in [8], 35.8% (inactive); in experiment [9], 70% (inactive); in [10], 35.7% (inactive); in experiment [11], 33.3% (inactive); in experiment [12], 20.3% (inactive). The growth in experiment [13] is 35.7% (inactive); in experiment [14] it was 15.7% (inactive); in [15], 11.6% (inactive); in [16], 26% (inactive); in experiment [17], 39.6% (inactive).
Take `C/C(=N\NC(=S)Nc1ccc(Br)cc1)c1cc2ccccc2oc1=O`: the growth in experiment [1] is 0.863% (active); in [2] it was 16.3% (inactive); in experiment [3], 5.84% (active); in [4] it was 41.3% (inactive); in [5], 28.2% (inactive); in [6], 26.1% (inactive). Also, the growth in experiment [7] was 24.6% (inactive); in experiment [8], 20.5% (inactive); in experiment [9] it was 11.4% (inactive); in [10], 43.1% (inactive); in experiment [11] it was 8.5% (active); in experiment [12], 11.4% (inactive). For the same compound, the growth in experiment [13] is 27.7% (inactive); in [14], 6.49% (active); in [15], 16.3% (inactive); in experiment [16], 29.8% (inactive); in experiment [17] it was 0.612% (active).
